Shown are actives, neighbours in structure and some others; about 2.3% of the full set was active somewhere.
5HT1a antag: human 5-HT1a receptor antagonists, primary screen, cell-based, CHO, Ga15 NFAT-bla reporter; 5-hydroxytryptamine receptor 1A (Homo sapiens), P08908; CHO 5-HT1a Ga15 NFAT-bla reporter, antagonist mode; inhibition, % at 10 µM; actives 0.68% (n = 62,000);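 active = inhibition above the mean of all tested compounds plus 3 SD, cut at about 43% in these data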;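 also: receptor stimulated by 5-CT agonist at 100 nM near EC80; beta-lactamase reporter measured by ratiometric fluorescence of a cleavable substrate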
Target sequence (P08908 whole entry, looked up): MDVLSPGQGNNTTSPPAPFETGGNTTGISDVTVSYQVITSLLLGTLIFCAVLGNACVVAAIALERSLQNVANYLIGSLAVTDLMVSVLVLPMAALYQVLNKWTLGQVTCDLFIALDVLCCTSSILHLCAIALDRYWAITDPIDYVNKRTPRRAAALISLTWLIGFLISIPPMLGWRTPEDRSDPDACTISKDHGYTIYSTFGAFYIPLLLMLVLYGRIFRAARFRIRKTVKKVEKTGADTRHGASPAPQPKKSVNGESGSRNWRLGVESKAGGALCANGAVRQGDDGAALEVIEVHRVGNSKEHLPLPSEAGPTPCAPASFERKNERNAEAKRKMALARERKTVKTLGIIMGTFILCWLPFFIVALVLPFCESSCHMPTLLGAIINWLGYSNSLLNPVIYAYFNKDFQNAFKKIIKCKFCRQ
HTR1E agonist: 5-HT1E receptor agonists, primary screen, cell-based, HTS | 5-hydroxytryptamine receptor 1E (Homo sapiens), P28566 | CHO 5-HT1E Ga15 NFAT-bla reporter, FRET; 0% DMSO wells, 100% control agonist wells | actives 0.69% (n = 65,000) | activation, % at 6 µM;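 active = activation above a set limit, the screen-wide mean activation plus 3 SD, cut at about 8.5% in these data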;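 also: 100% = positive control agonist at 1 µM giving full maximal response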
Htt clearance: clearance of mutant huntingtin inclusions, primary screen, imaging, HeLa Exon1htt(103Q)mCFP, confocal imaging | AID 853, 2007 | actives 0.42% (n = 47,000) | aggregate imaging; zero = plate's median compound well | inhibition, % at 1.5 µM;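 active = inhibition of aggregate fluorescence above about 70%, also judged a hit by eye on the cell image, limit read from the data, passing the limit was not always enough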;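 also: cells exposed to compound for three days before fixation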
5HT1a ag: human 5-HT1a receptor agonists, primary screen, cell-based, CHO, Ga15 NFAT-bla reporter; activation, % at 10 µM; actives 0.56% (n = 65,000); CHO 5-HT1a Ga15 NFAT-bla reporter, FRET ratio; 0% basal, 100% maximal reference agonist; 5-hydroxytryptamine receptor 1A (Homo sapiens), P08908;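 active = activation above the screen-wide mean activation plus 3 SD, cut at about 19% in these data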;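 also: 0% = DMSO wells and 100% = 5-CT at EC100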
HTR1E antagonist: 5-HT1E receptor antagonists, primary screen, cell-based, HTS; AID 571, 2007; actives 0.99% (n = 65,000); CHO 5-HT1E Ga15 NFAT-bla reporter, FRET, antagonist; inhibition, % at 6 µM; 5-hydroxytryptamine receptor 1E (Homo sapiens), P28566;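 active = inhibition above a set limit, the mean inhibition across every tested compound plus 3 SD, cut at about 29% in these data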;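 also: signal is the 460 over 535 nm emission ratio of beta-lactamase substrate; 0% = agonist plus DMSO wells and 100% = wells without agonist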
Starred values were filed as active, the others as inactive; ? = inconclusive; nt = no result shown.

SMILES	5HT1a antag	HTR1E agonist	Htt clearance	5HT1a ag	HTR1E antagonist
Oc1ccc2ccccc2c1CN1CCN(c2ccccc2F)CC1	1	14*	46	3	-11
COc1ccccc1NC(=O)NCc1ccc2c(c1)OCO2	6	2	-56	-1	-4
Cc1ccc(NC(=O)Cn2nnc(C(=O)NCc3ccco3)c2N)cc1	nt	nt	71*	nt	nt
Cc1cc(NC(=O)Cc2ccccc2)nc2c1c(=O)oc1ccccc12	nt	nt	-4	nt	nt
O=C(CCN1CCOCC1)Nc1c(-c2ccccc2)c2cc(Br)ccc2[nH]c1=O	-13	0	14	-1	5
O=C(CCSc1nc(-c2ccco2)cc(C(F)(F)F)n1)Nc1ccc2c(c1)OCO2	7	0	nt	-1	7
O=C(NCc1ccccc1)N(Cc1nc2ccccc2c(=O)[nH]1)C1CCCC1	4	1	-8	3	10
COC(=O)c1ccc(-n2nnnc2SCC(=O)Nc2cc(OC)ccc2OC)cc1	9	0	-28	-4	-3
Cc1[nH]nc2c1C(c1ccc(F)cc1)C1=C(CC(C)(C)CC1=O)N2 (stereo unspecified)	-12	0	nt	-2	-6
Fc1ccccc1N1CCN(c2ncnc3[nH]ncc23)CC1	-8	-1	nt	310*	5
COCCNC(=O)C(=O)Nc1cccc(Br)c1	nt	nt	-14	nt	nt
COC(=O)c1ccc(C(=O)OC)c(NC2=NS(=O)(=O)c3ccccc32)c1	22	-1	75*	-3	11
CC(C)Oc1ccccc1C1CC(=O)Nc2cc3c(cc21)OCCO3 (stereo unspecified)	50*	-1	-438	-5	63*
COCCOC(=O)c1c(C)oc2ccc(OC(=O)c3c(OC)cccc3OC)cc12	-6	0	8	2	-5
COc1ccc(C2(O)CCN(C(=O)Cc3cccnc3)CC2)cc1	-13	0	nt	1	7
Cc1cccc(-n2nc3c(c2NC(=O)CCC2CCCCC2)CS(=O)C3)c1C (stereo unspecified)	19	-1	nt	-1	-1
CC1CN(C2CCN(S(=O)(=O)c3ccccc3)CC2)CC(C)O1 (stereo unspecified)	nt	-1	-42	-1	52*
CCC1CCCCN1c1nc2c(c(=O)n(C)c(=O)n2C)n1CCSc1nc2ccccc2o1 (stereo unspecified)	-7	0	nt	-1	-1
Oc1ccc(CN2CCN(Cc3ccccc3)CC2)c2cccnc12	20	1	35	-3	30*
CC(=O)Nc1ccccc1Sc1ccccc1	22	-1	29	-2	32*
O=c1c2ccccc2nc2n1CC/C2=C/N1CCN(c2cccc(C(F)(F)F)c2)CC1	9	39*	-26	2	-8
CC(C)(C)OC(=O)N[C@@H](Cc1ccccc1)c1nnc(S(=O)(=O)Cc2cccc(F)c2)o1	67*	1	nt	-3	46*
O=C(c1ccco1)N1c2ccccc2Sc2ccccc21	6	-1	35	-1	-4
CC(=O)C(Sc1nc(-c2ccco2)nc2c1c(=O)n(C)c(=O)n2C)C(=O)N(C)C (stereo unspecified)	-11	0	nt	-2	8
CCN(CC)c1nc(N2CCOCC2)c(C#N)c2c1CN(C)CC2	nt	52*	-15	2	5
SMILES	5HT1a antag	HTR1E agonist	Htt clearance	5HT1a ag	HTR1E antagonist
COc1cccc(C(=O)Nc2cc(C)c3c(=O)oc4ccccc4c3n2)c1	-12	-1	nt	25*	2
O=C(NCc1ccco1)c1ccc2c(=O)n(Cc3ccco3)c(SCC(=O)N3CCCC3)nc2c1	-12	0	23	1	0
N#CCCN1CCN(C(=S)c2ccc(-c3cc(Cl)ccc3Cl)o2)CC1	10	0	-11	-5	31*
O=S(=O)(c1ccc(S(=O)(=O)N(Cc2ccc(F)cc2)C2CCCC2)cc1)N1CCCC1	29	-1	nt	1	31*
COc1ccc(NC(=O)Cn2cccc2)cc1Cl	3	-1	-6	141*	6
CCN(CCCNC(=O)C1CCCN(S(=O)(=O)c2cnc[nH]2)C1)c1ccccc1 (stereo unspecified)	1	0	-16	0	14
O=C1[C@@H]2C(c3ccccc3Cl)=NO[C@@H]2C(=O)N1Cc1ccccc1	-8	0	nt	-2	11
CNC(=O)c1ccc(-c2sc3nc(N4CCOCC4)c4c(c3c2N)CCCC4)o1	6	2	28	4	32*
Clc1ccc(-c2nn3c(Cn4cnc5ccccc54)nnc3s2)c(Cl)c1	17	1	nt	0	3
CC(C)[C@H](NC(=O)OC(C)(C)C)c1nnc(S(=O)(=O)Cc2c(F)cccc2Cl)o1	79*	1	nt	5	67*
CN=c1sc2ccccc2n1CC(O)COCc1ccco1 (stereo unspecified)	nt	36*	nt	0	-16
Cc1cc(C)n(Cc2ccc(C(=O)NCCC3=CCCCC3)o2)n1	nt	-1	nt	65*	5
COc1cc(NC(=O)c2cccc3c2C(=O)N(Cc2cccnc2)C3)cc(OC)c1OC	18	1	nt	3	30*
O=C(CC(C(=O)N1CCc2ccccc21)n1ccnc1)N1CCc2ccccc2C1 (stereo unspecified)	-3	0	-8	-2	2
CC(C)N(C(=O)CSc1nnnn1C1CCCC1)C(C)C	11	-1	-16	-2	7
CC(=O)Nc1ccc(S(=O)(=O)Nc2ccc(S(=O)(=O)N3CCCC3)cc2)cc1	nt	nt	2	nt	nt
CC1=C(C#N)C(NC(=O)c2ccco2)(C(F)(F)F)C(=O)N1 (stereo unspecified)	-6	12*	38	0	15
O=C(CCC1CCCC1)N1CCN(C(=O)c2ccco2)CC1	8	-2	72*	0	1
Cc1sc2ncn(CC(=O)OCC(=O)NC(C)(C)C)c(=O)c2c1C	-5	0	29	0	-6
O=C(Nc1ncnc2c1CCC2)C12CC3CC(CC(C3)C1)C2	2	0	nt	40*	16
Cc1ccc(CSCC(=O)N2CCOCC2)cc1	nt	nt	-24	nt	nt
Cc1ccc(C)c(NC2=NS(=O)(=O)c3ccccc32)c1	8	1	nt	-4	10
COc1ccc(CNc2nc3ccccc3n2CCN2CCCCC2)c(OC)c1	44*	0	-11	1	-2
COC(=O)CSCc1nc2ccccc2[nH]c1=O	3	0	nt	-3	-6
O=C(Nc1ccccc1NC(=O)NC1CCCCC1)NC1CCCCC1	7	1	nt	-5	56*
COc1ccccc1C1CC(=O)Nc2cc3c(cc21)OCCO3 (stereo unspecified)	27	-1	?	0	47*
CCn1c(C(=O)N2CCC(C(=O)NCc3cccs3)CC2)cc2sccc21	-3	1	47	-1	-17
COCCn1c(=O)[nH]c2cc(C(=O)NCCN3CCN(c4cccc(Cl)c4)CC3)ccc2c1=O	23	2	nt	28*	8
CC1CN(C(=O)c2cccs2)CCN1C(=O)c1cccs1 (stereo unspecified)	-6	0	nt	0	1
O=C1CN(C(=O)OCc2ccccc2)c2ccccc2N1	-15	0	nt	-1	48*
